# Structures can show the parent of a compound that is named as a salt. The campaign covered roughly 5,800 compounds. About 620 (11%) showed activity. What follows is part of a selection rich in actives, with near analogues and random picks from the rest. Values without a mark were called inactive.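 How the source made its calls: active = score above a cut-off or among the top three wells of a plate; in these data no inactive exceeds 0.85.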
# System: primary human hepatic stellate cells (donor 1)
# Experiment: scaled lipid accumulation score (0 = DMSO-like, 1 = nortriptyline-like); higher = stronger HSC inactivation (lipid re-accumulation), active = hit call of the paper
# Conditions: 48 h
# [1] = library stock concentration: 1 mM
# [2] = library stock concentration: 10 mM
# [3] = library stock concentration: 3.33 mM
compound,measurement,setting,value
CCCCC[C@](C)(O)/C=C/[C@H]1C(=O)C[C@H](O)[C@@H]1C/C=C\CCCC(=O)O [15(S)-15-methyl Prostaglandin D2],scaled lipid accumulation score,[1],≤ 0
COC1CCC(C(=O)c2ccc3nc4c(cc3c2)CCCO4)CC1 (stereo not drawn),scaled lipid accumulation score,[2],≤ -0.001
NCC(O)c1ccc(O)c(O)c1 (stereo not drawn),scaled lipid accumulation score,[2],≤ 0
COC(=O)/C=C/c1cccc(N(Cc2ccc(-c3ccc(N(C)C)cc3)cc2)C(=O)C2CCCCC2)c1 [Fexaramine],scaled lipid accumulation score,[2],0.006
CC(NC(=O)Cc1cc(F)cc(F)c1)C(=O)NC1C(=O)N(C)c2ccccc2-c2ccccc21 (stereo not drawn),scaled lipid accumulation score,[3],≤ 0
same,scaled lipid accumulation score,[2],0.235
N[C@@H](Cc1ccc(O)c(I)c1)C(=O)O [3-Iodo-L-tyrosine],scaled lipid accumulation score,[2],≤ -0.055
CCOC(=O)c1ccnc(C(=O)OCC)c1,scaled lipid accumulation score,[1],≤ 0
CC/C=C\C/C=C\C/C=C\CCCCCCCCCC(=O)O [Eicosatrienoic acid (20:3 n-3)],scaled lipid accumulation score,[1],0.075
O=c1[nH]nc(Sc2ncc([N+](=O)[O-])s2)n1-c1ccc2c(c1)OCCO2,scaled lipid accumulation score,[2],1.25 (active)
O=C1NCCN1c1ncc([N+](=O)[O-])s1 [Niridazole],scaled lipid accumulation score,,≤ 0
Nc1nnc(Sc2ncc([N+](=O)[O-])s2)s1,scaled lipid accumulation score,[2],0.438
CCCCC[C@H](O)/C=C/[C@@H]1[C@@H](CCCCCCCO)[C@@H](O)C[C@H]1O [Prostaglandin F1.alpha. Alcohol],scaled lipid accumulation score,[1],≤ 0
CCCCC(=O)Oc1ccccc1C(=O)O [Valeroyl Salicylate],scaled lipid accumulation score,[1],≤ 0
"CC[C@H](CO)Nc1nc(NCc2ccc(-c3ccccn3)cc2)c2ncn(C(C)C)c2n1 [CR8, (R)-Isomer]",scaled lipid accumulation score,[3],≤ 0
CCOC(=O)c1ncc2[nH]c3cccc(OC(C)C)c3c2c1C,scaled lipid accumulation score,[2],0.014
Cc1nc(N=Nc2cc(S(=O)(=O)O)c3cc([N+](=O)[O-])cc(S(=O)(=O)O)c3c2)c(COP(=O)(O)O)c(C=O)c1O [PPNDS tetrasodium],scaled lipid accumulation score,[2],0.229
CCCNCC(O)COc1ccccc1C(=O)CCc1ccccc1.Cl (stereo not drawn) [Propafenone hydrochloride],scaled lipid accumulation score,[2],0.887 (active)
COCCNC(=O)COc1ccc(OCCNC[C@H](O)COc2ccccc2)cc1 [ZD 7114 hydrochloride],scaled lipid accumulation score,[2],0.134
CCCNCC(O)COc1ccccc1C(=O)CCc1ccccc1 (stereo not drawn) [Propafenone HCl],scaled lipid accumulation score,[3],0.241
same,scaled lipid accumulation score,[2],0.684
CCCNCC(O)COc1ccccc1C(=O)CCc1ccccc1 (stereo not drawn) [Rythmol],scaled lipid accumulation score,[2],0.811
CCCNCC(O)COc1ccccc1C(=O)CCc1ccccc1 (stereo not drawn) [Propafenone],scaled lipid accumulation score,library stock concentration: 5.9 mM,0.566
CCCNCC(O)COc1ccccc1C(=O)CCc1ccccc1 (stereo not drawn) [Propafenone hydrochloride],scaled lipid accumulation score,,0.742
same,scaled lipid accumulation score,library stock concentration: 5.3 mM,0.429
same,scaled lipid accumulation score,[2],0.365
"O=C(O)COc1ccc(OCCNC[C@H](O)COc2ccccc2)cc1 [ICI 215,001 hydrochloride]",scaled lipid accumulation score,[2],0.013
N#Cc1ccccc1OCC(O)CNCCNC(=O)Nc1ccccc1 (stereo not drawn),scaled lipid accumulation score,[2],0.135
CC(C)ON(CC(=O)NO)S(=O)(=O)c1ccc(-c2ccccc2)cc1,scaled lipid accumulation score,[1],≤ 0
O=C1NN(C(=O)Nc2ccc(Br)cc2)[C@@H](c2ccccc2)[C@@H]1c1ccccc1,scaled lipid accumulation score,[2],0.026
COc1cccc(-c2cc(F)ccc2[C@H]2Cc3nc(N)nc(C)c3C(=O)N2)n1,scaled lipid accumulation score,[2],0.937 (active)
COc1ccc(-c2cc3c(C)nc(N)nc3n([C@H]3CC[C@H](OCCO)CC3)c2=O)cn1,scaled lipid accumulation score,[3],≤ 0
same,scaled lipid accumulation score,[2],0.45
COc1cccc(-c2cc(F)ccc2C2Cc3nc(N)nc(C)c3C(=O)N2)n1 (stereo not drawn),scaled lipid accumulation score,[3],0.806
Cc1ccsc1C(=CCCN1CCC[C@@H](C(=O)O)C1)c1sccc1C,scaled lipid accumulation score,[2],≤ 0
O=C1N[C@@H]2[C@@H](O)[C@@H](O)[C@H](O)[C@@H](CO)N2C1=O [Kifunensine],scaled lipid accumulation score,[1],0.034
CC(CCCCC(=O)Nc1ccc(C(F)(F)F)cc1)NCCc1cnc[nH]1 (stereo not drawn) [HTMT dimaleate],scaled lipid accumulation score,[2],0.519
NC(=O)CCCSc1nc(N)nc(-c2c(Cl)cc3c4c(cccc24)COC3)n1,scaled lipid accumulation score,[3],0.86 (active)
same,scaled lipid accumulation score,[2],0.886 (active)
O=P(O)(O)OC1[C@H](O)[C@H](O)C(O)[C@H](O)[C@H]1O (stereo partly drawn) [D-myo-Inositol-1-phosphate (sodium salt)],scaled lipid accumulation score,[1],0.012
CCCCCCC=CCCCCCCCCCCOC(C)=O [11-cis Vaccenyl Acetate],scaled lipid accumulation score,[1],≤ 0
Nc1nc(Nc2ccc(S(N)(=O)=O)cc2)nn1C(=S)Nc1c(F)cccc1F [Cdk1/2 Inhibitor III],scaled lipid accumulation score,[3],0.782
CCCCC/C=C\C[C@@H](O)/C=C/C=C\C/C=C\CCCC(=O)O,scaled lipid accumulation score,library stock concentration: 100 uM,≤ -0.021
CCc1cc2c(cc1CC)CC(NC[C@H](O)c1ccc(O)c3[nH]c(=O)ccc13)C2.O=C(O)C=CC(=O)O [Indacaterol Maleate],scaled lipid accumulation score,[2],1.15 (active)
CCc1cc2c(cc1CC)CC(NC[C@H](O)c1ccc(O)c3[nH]c(=O)ccc13)C2 [Indacaterol Maleate],scaled lipid accumulation score,[3],0.494
CCC(NC(C)C)C(O)c1ccc(O)c2[nH]c(=O)ccc12 (stereo not drawn) [Procaterol hydrochloride],scaled lipid accumulation score,library stock concentration: 6.1 mM,≤ 0
same,scaled lipid accumulation score,[2],≤ -0.006
CCC(NC(C)C)C(O)c1ccc(O)c2[nH]c(=O)ccc12 (stereo not drawn) [Procaterol hcl],scaled lipid accumulation score,library stock concentration: 6.9 mM,≤ -0.006
Cc1nc2ccc(-n3ncc(C(=O)c4cc5ccccc5[nH]4)c3N)cc2[nH]1 [listing 1 of 2 here],scaled lipid accumulation score,library stock concentration: 80 uM,0.004
same,scaled lipid accumulation score,library stock concentration: 400 uM,≤ -0.001
same,scaled lipid accumulation score,library stock concentration: 2 mM,≤ 0
Cc1nc2ccc(-n3ncc(C(=O)c4cc5ccccc5[nH]4)c3N)cc2[nH]1 [listing 2 of 2 here],scaled lipid accumulation score,[2],0.907 (active)
O=C(O)c1cc2ccccc2[nH]1 [Indole-2-carboxylic acid],scaled lipid accumulation score,[2],≤ 0
CC(C)c1cc(C(C)C)c(CC(=O)NS(=O)(=O)Oc2c(C(C)C)cccc2C(C)C)c(C(C)C)c1 [Avasimibe],scaled lipid accumulation score,[3],≤ 0
same,scaled lipid accumulation score,[2],≤ 0
COc1cccc(NC(=O)/C=C/c2ccc(Cl)cc2)c1 [listing 1 of 2 here],scaled lipid accumulation score,[2],0.153
COc1cc(/C=C/c2ccc(Cl)cc2)cc(OC)c1,scaled lipid accumulation score,[1],≤ 0
COc1cccc(NC(=O)/C=C/c2ccc(Cl)cc2)c1 [listing 2 of 2 here],scaled lipid accumulation score,[2],1.2 (active)
